# Screening data as filed in PubChem BioAssay.
# Only some compounds are listed: those with a hit (about 3.4% of all), similar ones and a draw of the others.
# ADAM10 inh = inhibitors of human ADAM10; AID 720582; recombinant ADAM10, EDANS/DABCYL FRET peptide cleavage, 3 h; inhibition, % at 7 µM; 370,000 tested, 0.62% active;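 active means inhibition above a per-campaign cutoff equal to the mean of compounds falling between control-based bounds plus 3 SD, cut at about 20% in these data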
# sPLA2-III inh = Blocks human group III sPLA2 activity; Q9NZ20; QFRET BODIPY PC-A2 liposome hydrolysis, fluorescence; inhibition, % at 12.2 µM; 370,000 tested, 0.56% active;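 active means inhibition above mean plus 3 SD of compounds lying within the high and low control bounds, cut at about 19% in these data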
# KLK7 zymogen act = activators of human kallikrein-7 zymogen | purified proKLK7, EDANS-DABCYL substrate fluorescence; 100% is mature enzyme control, 0% vehicle | P49862 | 370,000 tested, 0.9% active | activation, % at 7 µM;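 active means activation above the mean of all tested compounds plus 3 SD, computed per campaign excluding outliers beyond control limits, cut at about 13% in these data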
# ADAM17 inh = inhibits human ADAM17 | inhibition, % at 6.95 µM | 370,000 tested, 0.83% active | recombinant ADAM17, EDANS/DABCYL FRET peptide cleavage | AID 720648 | P78536;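 active means inhibition above the mean of compounds lying between control limits plus 3 SD, set per campaign, cut at about 8.5% in these data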
# Target sequence (P78536 215-824 limits assumed): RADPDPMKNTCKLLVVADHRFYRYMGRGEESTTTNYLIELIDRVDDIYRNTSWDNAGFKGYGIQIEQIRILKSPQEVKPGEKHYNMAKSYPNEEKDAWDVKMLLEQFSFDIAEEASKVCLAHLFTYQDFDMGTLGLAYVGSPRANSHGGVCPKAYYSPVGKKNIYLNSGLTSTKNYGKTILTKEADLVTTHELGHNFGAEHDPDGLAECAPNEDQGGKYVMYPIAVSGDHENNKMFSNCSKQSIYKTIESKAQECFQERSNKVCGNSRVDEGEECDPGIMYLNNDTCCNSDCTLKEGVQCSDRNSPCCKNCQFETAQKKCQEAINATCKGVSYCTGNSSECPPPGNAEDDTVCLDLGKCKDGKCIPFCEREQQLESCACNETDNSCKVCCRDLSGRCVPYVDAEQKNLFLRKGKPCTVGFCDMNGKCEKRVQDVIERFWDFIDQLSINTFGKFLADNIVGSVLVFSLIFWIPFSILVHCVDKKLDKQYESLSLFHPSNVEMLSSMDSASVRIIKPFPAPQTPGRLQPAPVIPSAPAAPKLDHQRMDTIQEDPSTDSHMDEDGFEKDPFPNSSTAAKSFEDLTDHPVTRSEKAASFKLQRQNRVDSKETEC
# CendR NRP1 mod = modulators of CendR peptide binding to human neuropilin-1 | O14786 | FAM-RPARPAR peptide binding to NRP-1, fluorescence polarization | inhibition, % at 25 µM | 360,000 tested, 0.85% active;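 active means inhibition or corrected inhibition above about 18%, plus a signal ratio from 0.5 to 1.5, limit read from the data, passing the limit was not always enough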
# proKLK7 act conf = confirmation of human kallikrein-7 zymogen activators; shares compounds with KLK7 zymogen act; purified proKLK7, EDANS-DABCYL substrate fluorescence; scaled: vehicle 0, mature enzyme 100; activation, % at 7 µM; 3,200 tested, 68% active; AID 686949;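 active means activation, as change over the incubation, above the mean of all tested compounds plus 3 SD, cut at about 13% in these data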
# EDANS-DABCYL int = fluorescence interference counter-screen for KLK7 activators; EDANS-DABCYL substrate fluorescence interference, no enzyme, 4 h; solvent 0%, active enzyme control 100%; activation, % at 7 µM; 3,200 tested, 80% active; shares compounds with KLK7 zymogen act;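 active means activation above the all-compound mean plus 3 SD, ignoring values outside control-based bounds, cut at about 4.8% in these data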;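 further: value is the 4 h activation minus the activation read at time zero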
# Hits are given with their value; . = inactive; / = no result given.
SMILES,ADAM10 inh,sPLA2-III inh,KLK7 zymogen act,ADAM17 inh,CendR NRP1 mod,others
COC(=O)C1=CN(C2CC2)C=C(C(=O)OC)C1c1ccccc1OC,.,.,37,.,.,proKLK7 act conf=78;EDANS-DABCYL int=78
COc1cc(OC)cc(C(=O)N/N=C/c2ccc(OC)c(COc3ccc4ccccc4c3)c2)c1,.,.,.,.,.,
CC(=O)Nc1ccc(S(=O)(=O)Nc2cccc(-c3cn4cccnc4n3)c2)cc1,.,.,42.8,.,.,proKLK7 act conf=.;EDANS-DABCYL int=7.8
O=C(OCc1cn(Cc2ccc(F)cc2)nn1)N1CCCC1,.,.,.,.,/,
O=C(c1cc(F)cc(F)c1)N1CCCC(c2nc(-c3cccs3)no2)C1 (stereo unspecified),.,.,.,.,/,
Nc1c(Cl)cc(-c2csc(N3CCCC3c3nc4cc(Cl)c(Cl)cc4n3CCCO)n2)cc1Cl (stereo unspecified),.,.,.,.,.,
Cc1cc2c(C)cc(=O)oc2c2c1NCCC2,.,.,68.3,.,.,proKLK7 act conf=61.6;EDANS-DABCYL int=63.4
COc1ccc2cc3cc(C(=O)NCc4ccco4)oc3nc2c1,.,.,49.5,.,.,proKLK7 act conf=.;EDANS-DABCYL int=.
COC(=O)[C@]12C[C@H](CC(=O)NCc3cccs3)C(=O)N(Cc3cccc4ccccc34)C1=C[C@H](C(C)(C)C)O[C@@H]2C,.,.,.,.,/,
COCC(=O)N(C)c1nnc(-c2ccccn2)s1,.,.,63.2,.,.,proKLK7 act conf=82.2;EDANS-DABCYL int=77.3
COc1ccc(-c2oc3c(c2C#CC(C)(C)O)C(OC)CCC3)cc1 (stereo unspecified),.,.,23,.,.,proKLK7 act conf=.;EDANS-DABCYL int=.
Cc1cc(C(=O)N/N=C/c2ccc(C)s2)n[nH]1,.,.,.,.,18.4,
C[C@]12c3[nH]c4ccc(Cl)cc4c3CCN1C(=O)[C@@H](CC(=O)NCCc1ccccn1)C[C@@H]2C(=O)N1CCOCC1,.,.,.,.,.,
COC(=O)[C@]12C[C@H](CC(=O)NCc3ccc(C)o3)C(=O)N(CCC3=CCCCC3)C1=C[C@H](C1CCCC1)O[C@@H]2C,.,.,.,.,/,
COC(=O)[C@]12C[C@H](CC(=O)NCC3CCCCC3)C(=O)N(CCC3=CCCCC3)C1=C[C@H](C1CCCC1)O[C@@H]2C,.,.,.,.,/,
Cc1cc(C)n(-c2ccc(C(=O)NC(C)C)cc2)n1,/,/,/,/,.,
CN1CCc2c(n(CC(O)CNCc3ccccc3)c3ccccc23)C1=O (stereo unspecified),.,.,.,.,.,
Cc1ccc(C)c(S(=O)(=O)NCc2ccc(C(=O)N3CCN(C)CC3)cc2)c1,.,.,.,.,.,
COCCNS(=O)(=O)c1ccc2c(c1)C(=NO)c1cc(S(=O)(=O)NCCOC)ccc1-2,.,.,14,.,.,proKLK7 act conf=.;EDANS-DABCYL int=.
Nc1ccc2nc(-c3ccccc3)[nH]c2c1,.,.,77.4,.,.,proKLK7 act conf=61.2;EDANS-DABCYL int=75.6
Nc1ccc(-c2nc3ncccc3o2)c(O)c1,.,.,21.0,.,.,proKLK7 act conf=22.1;EDANS-DABCYL int=20.9
c1ccc2c(c1)NC1(CCCC1)n1c-2nc2ccccc21,.,.,81.7,.,.,proKLK7 act conf=60.7;EDANS-DABCYL int=66.1
O=C(Nc1ccc2c(c1)Cc1ccccc1-2)NC1CCCCN(Cc2ccc(Cl)cc2)C1=O (stereo unspecified),.,.,.,.,/,
C=CCOC(=O)COc1ccc2c(C)c(CC)c(=O)oc2c1,.,.,27,.,.,proKLK7 act conf=.;EDANS-DABCYL int=13
COc1cc(C2Nc3ccccc3C(=O)N2c2ccc(Cl)cc2)c(Cl)cc1OCC(=O)O (stereo unspecified),.,.,22,.,.,proKLK7 act conf=26;EDANS-DABCYL int=27
SMILES,ADAM10 inh,sPLA2-III inh,KLK7 zymogen act,ADAM17 inh,CendR NRP1 mod,others
CCN(CC)CCN1C(=O)c2ccccc2NC1c1ccc(C)cc1 (stereo unspecified),.,.,75,.,.,proKLK7 act conf=29;EDANS-DABCYL int=37
CCOC(=O)CC[C@@]1(C(=O)OCC)C[C@@H](CC(=O)NCc2cccc3ccccc23)C(=O)N2CCCC=C21,.,.,.,.,/,
CCCSc1nnc(-c2ccco2)n1C,.,.,.,.,/,
CC(CC(=O)Nc1ccc2c(c1)c(=O)n(C)n2Cc1ccc(Cl)cc1)C(F)(F)F (stereo unspecified),.,.,.,.,.,
CC1CCN(Cc2cc(=O)oc3cc(O)c(Cl)cc23)CC1,.,.,48.1,.,.,proKLK7 act conf=70.3;EDANS-DABCYL int=70.9
CN(C(=O)C1CCCO1)c1nnc(-c2ccccn2)s1 (stereo unspecified),.,.,98.5,.,.,proKLK7 act conf=94.1;EDANS-DABCYL int=94.8
CC1CCCN(S(=O)(=O)c2cccc(-c3cn4cccnc4n3)c2)C1 (stereo unspecified),.,.,.,.,.,
CCCc1cc(NCC2CCCO2)n2c(nc3ccccc32)c1C#N (stereo unspecified),.,.,17.4,.,.,proKLK7 act conf=.;EDANS-DABCYL int=.
NC(=O)c1nsc(C(=O)N(c2ccccc2)C(C(=O)NC2CCCCC2)c2ccc(O)cc2)c1N (stereo unspecified),.,.,13,.,.,proKLK7 act conf=.;EDANS-DABCYL int=31
CCCN(CC1CC1)C(=O)c1oc(=O)c2ccccc2c1-c1ccc(C)cc1,.,.,.,.,/,
CCN(CC)C(=O)[C@H]1C[C@H](CC(=O)NCCc2ccccn2)C(=O)N2CCc3c([nH]c4cc(-c5ccco5)ccc34)[C@]12C,.,.,147,.,.,proKLK7 act conf=64;EDANS-DABCYL int=79
O=C(COc1ccc(Br)cc1Br)NC(=O)NC1CCCC1,.,.,.,.,.,
CCC[C@H]1[C@@H](NCc2ccccc2)CC[C@@]23CCCN2C(=O)CCC[C@@H]13,.,.,/,.,/,
COc1ccc(O)c(C(=O)c2cnn(C(=O)c3cc(C)oc3C)c2)c1,.,.,40.3,.,.,proKLK7 act conf=174.3;EDANS-DABCYL int=143.8
Cc1cccc(-c2nnc(SCc3cccc4ccccc34)n2-c2ccc(Cl)cc2)c1,.,.,.,.,/,
c1cc(-c2ccsc2)n2ccnc2c1,.,.,.,.,.,
O=c1cc(CCc2ccccc2)[nH]c(=O)[nH]1,.,.,.,.,.,
CC1(C)CCC(=O)N2CC[C@H]3C[C@H](OC(=O)Nc4ccc5c(c4)OCO5)C[C@@H]1[C@H]32,.,.,.,.,20,
Cc1nc(-c2coc3c(CN(C)C)c(O)ccc3c2=O)cs1,.,.,18.9,.,.,proKLK7 act conf=41.6;EDANS-DABCYL int=42.5
S=C(NCC1CCCO1)Nc1ccccc1 (stereo unspecified),.,.,.,.,21,
CCCc1cc(=O)oc2c3c(cc(OCC(=O)N[C@@H](CSC)C(=O)O)c12)OC(C)(C)CC3,.,.,31.8,.,.,proKLK7 act conf=35.3;EDANS-DABCYL int=30.6
O=C1c2ccccc2NC(c2ccccc2F)N1NS(=O)(=O)c1ccccc1 (stereo unspecified),.,.,19.0,.,.,proKLK7 act conf=.;EDANS-DABCYL int=6.8
O=C(Nc1ncc2c(n1)-c1ccccc1OC2)c1ccccc1Cl,.,.,15.7,.,.,proKLK7 act conf=.;EDANS-DABCYL int=.
C[C@H](O)[C@@H]1CN2CCc3c([nH]c4ccccc34)[C@@H]2C[C@@H]1N(C)C(=S)NCCc1ccccc1,.,.,38.6,.,.,proKLK7 act conf=.;EDANS-DABCYL int=.
CCOc1ccc(/C=N/NC(=O)c2nnn(-c3nonc3N)c2-c2cccs2)cc1,.,.,80.3,.,.,proKLK7 act conf=.;EDANS-DABCYL int=.
Cc1cccn2c(=O)c3cc(C(=O)NC4CCCCCC4)sc3nc12,.,.,.,.,.,
CCCC(=O)Nc1cccc(-c2cn3cccnc3n2)c1,.,.,30.2,.,.,proKLK7 act conf=42.2;EDANS-DABCYL int=45.1
Cc1ccc(CNC[C@@]23CO[C@H](c4ccc(Cl)cc4)N2[C@@H](c2ccc(Cl)cc2)SC3)o1,.,.,.,.,/,
